Common to all, as to format: functional
The test system of assay [1] is Plasmodium falciparum. Kind of assay: GSK_TCMDC: Inhibition of Plasmodium falciparum 3D7 in whole red blood cells, using parasite LDH activity as an index of growth. Test compounds present at 2uM.
The test system of assay [2] is Plasmodium falciparum. The assay can be described thus: GSK_TCMDC: Inhibition of Plasmodium falciparum Dd2 in whole red blood cells, using parasite LDH activity as an index of growth. Test compounds present at 2uM.
A further assay concerns HepG2. The assay can be described thus: GSK_TCMDC: Percent inhibition of human HepG2 cell line. Test compounds present at 10uM.

Here are results for ten compounds from ChEMBL document CHEMBL1157539, “Thousands of chemical starting points for antimalarial lead identification” (Nature, 2010).

Structures are written as SMILES.

One may read the Inhibition as how much of the control response was suppressed. A higher Inhibition goes with a strong effect. As for `COc1ccccc1CNc1ncc(-c2ccsc2)c(-c2nccs2)n1`, the values for the Inhibition in the assay on Plasmodium falciparum [1], in the assay on Plasmodium falciparum [2] and in the assay on HepG2 were 91%, 84% and 14%, respectively.
Turning to `COc1cc(Br)ccc1N1CCN(CCCCNC(=O)c2ccc(NC(=O)c3ccc(Cl)cc3)cc2)CC1.Cl`, the figures for the Inhibition with Plasmodium falciparum [1], in the assay with Plasmodium falciparum [2] and in the assay with HepG2 were 96%, 33% and 55%, respectively.
For the compound `COc1cc2nc(N3CCC(CNC(=O)c4ccc(-c5ccc(C(=O)N(C)C)cc5C)cc4)CC3)nc(N3CCN(C)CC3)c2cc1OC`, the Inhibition in the assay on Plasmodium falciparum [1] was found to be 88%; in the assay on Plasmodium falciparum [2], 84%; in the assay with HepG2, 26%.
With `N=c1c2nc(-c3c(F)cccc3Cl)[nH]c(=O)c2[nH]c(=O)n1-c1ccccc1`, the values for the Inhibition with Plasmodium falciparum [1], in the assay on Plasmodium falciparum [2] and with HepG2 were 95%, 0% and 52%, respectively.
For `CCOC(=O)Cc1nc(C(=O)OCC)c(N)[nH]1.Cl`, in that order: 94%, 24% and 2%.
For `CCOC(=O)c1ccc(OCc2ccc(-c3ccccc3)cc2)cc1`, in that order: 96%, 0% and 18%.
On to `COc1ccc2nccc(NCC3(O)CCN(CC(O)c4ccc5c(c4)NC(=O)CS5)CC3)c2n1.Cl` (stereo not given), for which the Inhibition with Plasmodium falciparum [1] stood at 100%; in the assay on Plasmodium falciparum [2], 3%; in the assay on HepG2, 3%.
For the compound `CSC1=NC(=Nc2c(C)cccc2C)C2(CCC(C(C)(C)C)CC2)N1c1ccc(O)cc1.I` (stereo not given), the Inhibition in the assay on Plasmodium falciparum [1] turned out to be 97%; with Plasmodium falciparum [2] it was 93%; with HepG2 it was 5%.
For `Cc1ccoc1C(=O)Nc1cccc(-c2cccc(-c3nc4ccccc4[nH]3)c2)c1`, in that order: 85%, 20% and 43%.
For `CN1CCN(CCCNc2ncc3c(-c4ccc(NC(=O)Nc5cc(C(F)(F)F)ccc5F)c(F)c4)nn(C)c3n2)CC1.O=C(O)C(F)(F)F`, in that order: 98%, 94% and 100%.
